Test results taken from PubChem BioAssay (EPA / NIEHS).
Several values for one entry are separate records, joined by “and”; a condition that tells them apart may be missing. Equal entries are not always repeated. The source holds several records for some structures; these can differ, active in one and inactive in another. Activity calls are given as the source filed them. How the source made its calls: active means hit-call score of the fitted dose curve at least 0.9, where 1 is the maximum; inactive means score below 0.9.

Key:
Conditions in all cases: mRNA level, 48 h; actives raise or lower the signal
[1] = read-out: Glutamate-cysteine ligase regulatory (GCLM), GCLM (gene 2730); assay: LTEA_HepaRG_GCLM: Life Technologies and Expression Analysis (LTEA) Assay for Glutamate-cysteine ligase regulatory (GCLM) using HepaRG (AID 2283500)
Procedure, shortened: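 HepaRG, 48 h dosing, 100 uM top, half-log x8, 0.5% DMSO vehicle. Readout: GCLM mRNA by TaqMan qRT-PCR, housekeeping-normalized (ACTB/GAPDH/POLR2A). Curves fit bidirectionally vs DMSO baseline.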

[2] = read-out: Glutathione S-transferase M3 (GSTM3), GSTM3 (gene 2947); assay: LTEA_HepaRG_GSTM3: Life Technologies and Expression Analysis (LTEA) Assay for Glutathione S-transferase M3 (GSTM3) using HepaRG (AID 2283501)
Procedure, shortened: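 Expression of GSTM3 is determined by qRT-PCR in human liver HepaRG cells treated 48 h with an 8-point half-log range from 100 uM in 0.5% DMSO.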

[3] = read-out: Heat shock 70 kDa protein 1 (HSPA1A), gene 3303; assay: LTEA_HepaRG_HSPA1A: Life Technologies and Expression Analysis (LTEA) Assay for Heat shock 70 kDa protein 1 (HSPA1A) using HepaRG (AID 2283502)
Procedure, shortened: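 HepaRG, 48 h exposure, 8-pt half-log CRC from 100 uM in 0.5% DMSO, duplicates. Readout: TaqMan qRT-PCR of HSPA1A mRNA, housekeeping-normalized (ACTB/GAPDH/POLR2A). Bidirectional fit vs 0.5% DMSO baseline.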

[4] = read-out: Hypoxia-inducible factor 1-alpha (Homo sapiens) (UniProt Q16665); assay: LTEA_HepaRG_HIF1A: Life Technologies and Expression Analysis (LTEA) Assay for Hypoxia-inducible factor 1 (HIF1A) Trancription factor using HepaRG (AID 2283503)
Procedure, shortened: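 Gain- or loss-of-signal HIF1A mRNA changes are fitted against a DMSO baseline. HepaRG cultures receive eight concentrations, highest 100 uM, for 48 h in serum-free induction medium with 0.5% DMSO.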

[5] = read-out: 3-Hydroxy-3-Methylglutaryl-CoA Synthase 2 (HMGCS2), HMGCS2 (gene 3158); assay: LTEA_HepaRG_HMGCS2: Life Technologies and Expression Analysis (LTEA) Assay for 3-Hydroxy-3-Methylglutaryl-CoA Synthase 2 (HMGCS2) using HepaRG (AID 2283504)
Procedure, shortened: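 This steatosis marker was read as HMGCS2 mRNA change in HepaRG cells treated 48 h with up to 100 uM chemical. Normalisation used housekeeping genes; activity in either direction was fitted relative to 0.5% DMSO vehicle.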

HGF (gene 3082) = assay: LTEA_HepaRG_HGF: Life Technologies and Expression Analysis (LTEA) Assay for Hepatocyte Growth Facto (HGF) using HepaRG (AID 2283505)
Procedure, shortened: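 Using HepaRG monolayers kept in 0.5% DMSO, chemicals were tested in duplicate over eight half-log concentrations from 100 uM for 48 h. Endpoint: HGF mRNA change relative to DMSO, normalized to ACTB/GAPDH/POLR2A.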

[6] = read-out: Insulin Like Growth Factor 1 (IGF1), IGF1 (gene 3479); assay: LTEA_HepaRG_IGF1: Life Technologies and Expression Analysis (LTEA) Assay for Insulin Like Growth Factor 1 (IGF1) using HepaRG (AID 2283506)
Procedure, shortened: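 qRT-PCR readout of IGF1 mRNA, normalized to three housekeeping genes, after 48 h chemical exposure of HepaRG cells. Concentrations: 8-point half-log series, top 100 uM, 0.5% DMSO vehicle. Gain or loss fitted against DMSO baseline.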

[7] = read-out: Intercellular Adhesion Molecule 1 (ICAM1), ICAM1 (gene 3383); assay: LTEA_HepaRG_ICAM1: Life Technologies and Expression Analysis (LTEA) Assay for Intercellular Adhesion Molecule 1 (ICAM1) using HepaRG (AID 2283507)
Procedure, shortened: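 Using the human liver line HepaRG, compounds are tested in duplicate over 48 h at concentrations up to 100 uM. Expression is determined by TaqMan qRT-PCR, normalized to endogenous controls, and analysed relative to 0.5% DMSO vehicle.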

[8] = read-out: Insulin-like growth factor-binding protein 1 (IGFBP1), IGFBP1 (gene 3484); assay: LTEA_HepaRG_IGFBP1: Life Technologies and Expression Analysis (LTEA) Assay for Insulin-like growth factor-binding protein 1 (IGFBP1) using HepaRG (AID 2283508)
Procedure, shortened: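 HepaRG, 48 h, 8 conc. (max 100 uM, half-log), duplicates, 0.5% DMSO. Readout: TaqMan qRT-PCR, ACTB/GAPDH/POLR2A normalisation. Fit: bidirectional vs DMSO.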

[9] = read-out: Interleukin 6 (IL6), IL6 (gene 3569); assay: LTEA_HepaRG_IL6: Life Technologies and Expression Analysis (LTEA) Assay for Interleukin 6 (IL6) using HepaRG (AID 2283509)
Procedure, shortened: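 Changes in IL6 mRNA, up or down relative to 0.5% DMSO controls, were derived from concentration-response curves in human HepaRG cells treated for 48 h at up to 100 uM, with ACTB, GAPDH and POLR2A as normalizers.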

Hypoxia-inducible factor 1-alpha (Homo sapiens), sequence (Q16665 whole entry, looked up): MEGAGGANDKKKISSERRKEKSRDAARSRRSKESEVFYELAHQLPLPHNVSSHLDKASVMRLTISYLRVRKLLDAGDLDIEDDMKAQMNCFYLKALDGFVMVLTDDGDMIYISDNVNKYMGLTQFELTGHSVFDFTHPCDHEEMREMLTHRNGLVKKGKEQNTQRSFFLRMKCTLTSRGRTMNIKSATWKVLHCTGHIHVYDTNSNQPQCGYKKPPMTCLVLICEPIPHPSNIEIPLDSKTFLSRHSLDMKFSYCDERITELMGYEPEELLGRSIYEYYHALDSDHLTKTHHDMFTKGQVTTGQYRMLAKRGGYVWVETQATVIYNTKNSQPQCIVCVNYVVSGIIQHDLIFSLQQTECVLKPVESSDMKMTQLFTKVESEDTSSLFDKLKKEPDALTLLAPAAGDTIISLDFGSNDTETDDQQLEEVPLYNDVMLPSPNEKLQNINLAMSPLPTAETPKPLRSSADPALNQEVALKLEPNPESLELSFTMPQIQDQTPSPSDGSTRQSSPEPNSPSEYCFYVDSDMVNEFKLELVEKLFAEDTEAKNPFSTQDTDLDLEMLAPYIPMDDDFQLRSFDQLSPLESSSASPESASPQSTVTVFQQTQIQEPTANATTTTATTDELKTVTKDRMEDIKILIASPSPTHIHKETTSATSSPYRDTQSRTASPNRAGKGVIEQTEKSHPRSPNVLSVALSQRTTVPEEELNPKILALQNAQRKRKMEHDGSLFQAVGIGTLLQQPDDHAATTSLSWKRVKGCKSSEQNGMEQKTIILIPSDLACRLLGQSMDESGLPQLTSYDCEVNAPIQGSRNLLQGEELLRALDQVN

SMILES | outcome [1] | outcome [2] | outcome [3] | outcome [4] | outcome [5] | outcome (HGF (gene 3082)) | outcome [6] | outcome [7] | outcome [8] | outcome [9] | AC50 [2] | AC50 [5] | AC50 [1] | AC50 [3] | AC50 [6] | AC50 [8] | AC50 [9] | AC50 [4] | AC50 (HGF (gene 3082)) | AC50 [7]
CCOP(=S)(OCC)Oc1nc(Cl)c(Cl)cc1Cl | inactive | inactive | inactive | inactive | inactive | inactive | inactive | inactive | inactive | inactive |  |  |  |  |  |  |  |  |  | 
CCC(C)(C)c1ccc(O)c(C(C)(C)CC)c1 | inactive | inactive | inactive | inactive | inactive | inactive | inactive | inactive | inactive | inactive |  |  |  |  |  |  |  |  |  | 
CCC(=O)C(CC(C)N(C)C)(c1ccccc1)c1ccccc1 (centres undefined) | inactive |  | inactive | inactive |  | inactive | inactive | inactive | inactive | inactive | 36.2 µM (active) | 36.2 µM (active) |  |  |  |  |  |  |  | 
O=C(O)C(Cl)(Cl)Cl | inactive | inactive | inactive | inactive | inactive | inactive | inactive | inactive | inactive | inactive |  |  |  |  |  |  |  |  |  | 
COc1cc(-c2ccc(N)c(OC)c2)ccc1N | inactive | inactive | inactive | inactive | inactive | inactive |  | inactive | inactive | inactive |  | 42.7 µM (active) | 50 µM (active) | 75 µM (active) | 39.4 µM (active) and 34.4 µM (active) | 86.9 µM (active) | 13 µM (active) |  |  | 
C[C@@H]1C[C@@H]([C@H](O)CC2CC(=O)NC(=O)C2)C(=O)[C@@H](C)C1 |  |  |  |  |  |  |  |  |  |  | 5.85 µM (active) | 27 µM (active) | 17.9 µM (active) | 30.6 µM (active) | 9.09 µM (active) | 22.3 µM (active) | 11.8 µM (active) | 9.18 µM (active) | 71.7 µM (active) | 11.9 µM (active)
CCCCCCCCc1ccc(O)cc1 | inactive | inactive | inactive | inactive |  | inactive | inactive | inactive | inactive | inactive |  | 64.6 µM (active) |  |  |  |  |  |  |  | 
CC(C)(OO)c1ccccc1 | inactive | inactive | inactive | inactive | inactive | inactive | inactive | inactive | inactive | inactive |  |  |  |  |  |  |  |  |  | 
CC12CC1(C)C(=O)N(c1cc(Cl)cc(Cl)c1)C2=O (centres undefined) | inactive | inactive | inactive | inactive |  | inactive |  | inactive | inactive | inactive |  | 21.6 µM (active) |  |  | 18.6 µM (active) |  |  |  |  | 
O=[N+]([O-])c1ccc(O)c([N+](=O)[O-])c1 |  |  | inactive |  |  | inactive |  | inactive |  |  | 12.7 µM (active) | 22.9 µM (active) | 12.2 µM (active) |  | 27.9 µM (active) | 13.3 µM (active) | 60.3 µM (active) | 44.8 µM (active) |  | 
CCN1CCC2(CC1)COc1cc3c(cc12)N(C(=O)c1ccc(-c2ccc(-c4nnc(C)o4)cc2C)cc1)CC3 |  | inactive |  |  |  | inactive |  |  |  |  |  | 22.8 µM (active) | 26.8 µM (active) | 16.6 µM (active) | 14.5 µM (active) | 13.4 µM (active) | 16 µM (active) | 27.7 µM (active) |  | 11.1 µM (active)
ClCC(Cl)CCl | inactive | inactive | inactive | inactive | inactive | inactive | inactive | inactive | inactive | inactive |  |  |  |  |  |  |  |  |  | 
CC(C)(C)c1cc(O)ccc1O | inactive | inactive | inactive |  | inactive | inactive | inactive | inactive | inactive | inactive |  |  |  |  |  |  |  |  |  | 
O=C(Nc1ccc2[nH]ccc2c1)c1cc2cc(F)ccc2n1Cc1cccc(F)c1 |  | inactive |  |  |  | inactive |  |  |  |  |  | 30.2 µM (active) | 27.8 µM (active) | 90.7 µM (active) | 33.1 µM (active) | 27.2 µM (active) | 50 µM (active) | 84.5 µM (active) |  | 12.6 µM (active)
CCOP(=S)(OCC)SCSP(=S)(OCC)OCC | inactive | inactive | inactive | inactive |  | inactive |  | inactive | inactive | inactive |  | 9.92 µM (active) |  |  | 0.0903 µM (active) |  |  |  |  | 
